An excerpt weighted towards active compounds, which were near 6.6% of everything screened.
Gli-Sufu block – Gli-Sufu pathway antagonism; Sufu-KO-LIGHT fibroblasts, Gli luciferase reporter luminescence; inhibition, % at 5 µM; 340,000 tested, 0.74% active; AID 588413;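 active = inhibition above about 55%, limit read from the data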;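 note: 0% = DMSO-treated cells and 100% = wells with medium but no cells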
Mdm2 MdmX PPI – inhibitors of human Mdm2/MdmX interaction. O15151+Q00987. SaOS-2 split-luciferase Mdm2/MdmX complementation, luminescence. inhibition, % at 8 µM. 330,000 tested, 3% active;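 active = inhibition of at least 50% at 8 µM in the primary screen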
Target sequence (O15151 whole entry, looked up): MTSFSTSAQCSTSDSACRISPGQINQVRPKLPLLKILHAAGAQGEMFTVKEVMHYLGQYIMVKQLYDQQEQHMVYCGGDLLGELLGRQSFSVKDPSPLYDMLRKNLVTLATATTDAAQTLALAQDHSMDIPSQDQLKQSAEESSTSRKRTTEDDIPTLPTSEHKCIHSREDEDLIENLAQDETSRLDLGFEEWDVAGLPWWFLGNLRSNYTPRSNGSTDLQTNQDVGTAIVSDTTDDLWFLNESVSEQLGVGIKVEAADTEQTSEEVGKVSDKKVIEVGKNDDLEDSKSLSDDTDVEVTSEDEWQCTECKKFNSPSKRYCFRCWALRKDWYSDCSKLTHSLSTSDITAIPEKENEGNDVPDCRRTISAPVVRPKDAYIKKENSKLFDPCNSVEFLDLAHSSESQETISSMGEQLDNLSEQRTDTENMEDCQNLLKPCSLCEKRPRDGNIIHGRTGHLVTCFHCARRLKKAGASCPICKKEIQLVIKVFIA
Target sequence (Q00987 whole entry, looked up): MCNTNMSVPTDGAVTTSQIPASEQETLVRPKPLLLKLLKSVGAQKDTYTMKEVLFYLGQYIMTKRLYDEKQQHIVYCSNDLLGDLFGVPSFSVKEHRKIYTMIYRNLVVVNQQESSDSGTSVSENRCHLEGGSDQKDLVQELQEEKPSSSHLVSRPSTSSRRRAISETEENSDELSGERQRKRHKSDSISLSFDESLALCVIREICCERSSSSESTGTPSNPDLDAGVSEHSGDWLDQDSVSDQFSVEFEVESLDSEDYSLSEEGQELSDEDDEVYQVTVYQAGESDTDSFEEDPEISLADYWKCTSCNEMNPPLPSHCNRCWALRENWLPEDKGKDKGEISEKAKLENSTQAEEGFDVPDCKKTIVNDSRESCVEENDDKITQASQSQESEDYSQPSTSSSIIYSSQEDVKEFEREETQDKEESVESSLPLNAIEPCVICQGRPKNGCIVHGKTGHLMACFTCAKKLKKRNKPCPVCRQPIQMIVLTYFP
GRIN3A LBD mod – modulators (binders) of human NR3A ligand-binding domain. Tm shift relative to glycine control, % at 25 µM. NR3A LBD differential scanning fluorimetry, Tm shift; 0% = protein alone, 100% = glycine-bound protein. 340,000 tested, 2.5% active;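 active = melting temperature shift of at least 10% of the positive control shift, at one fixed dose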
MPTP inh – inhibitors of mitochondrial permeability transition pore; inhibition, % at 10 µM; isolated mouse mitochondria, Ca2+ swelling absorbance, 30 min; 360,000 tested, 1.4% active;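 active = inhibition of 50% or more, scaled per plate between neutral and stimulator controls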;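 note: 0% = DMSO wells given calcium and 100% = 1 mM EGTA wells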
Beta apoptosis – beta cell apoptosis inhibition; protection from apoptosis, % (no concentration beside the values); 300,000 tested, 0.8% active; AID 435005; INS-1E cytokine-induced death, ATP luminescence, 48 h; percent of positive-control rescue, neutral wells zero;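 active = Every replicate reaches about 75%, or at least half do and their mean reaches it too, limit read from the data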;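 note: 0% = cytokine-treated negative control wells and 100% = positive control rescue; higher means more ATP so stronger rescue from cytokine killing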
CSC inhib – blocks cancer stem cells; cancer stem cell-like cells viability, luminescence; inhibition, % at 7.5 µM; 300,000 tested, 1.1% active; in the data active = inhibition above about 75%; tested in HMLE shEcad cells
Mdm2 MdmX conf – confirmation of human Mdm2/MdmX interaction inhibitors. shares compounds with Mdm2 MdmX PPI. Mdm2-MdmX binding, luminescent assay. inhibition, % at 8 µM. 10,000 tested, 55% active; in the data active = inhibition above about 40%
Full FLuc ctr – inhibits full-length luciferase, flagging false Mdm2/MdmX hits; 6,200 tested, 77% active; AID 504607; SaOS-2 full-length luciferase counterscreen, luminescence; shares compounds with Mdm2 MdmX PPI; inhibition, % at 8 µM;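 active = mean inhibition at 8 µM reaching about 37%, which flags the compound as non-specific, limit read from the data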;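 note: p53-null SaOS-2 cells with luciferase driven by a doxycycline-inducible promoter; compound on cells about two nights before reading with doxycycline added after day one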
* hit, by the source's call; ? = inconclusive; . = no result given.

SMILES	Gli-Sufu block	Mdm2 MdmX PPI	GRIN3A LBD mod	MPTP inh	Beta apoptosis	CSC inhib	Mdm2 MdmX conf	Full FLuc ctr
Cc1cccc(C)c1NC(=O)CN1CCN(CCCC(c2ccc(F)cc2)c2ccc(F)cc2)CC1	0	60*	-1	4	.	.	44*	74*
C=CC[C@@H](CC(=O)N(CCO)Cc1ccccc1)C(=O)NC[C@H](OC(=O)[C@@H](CC=C)Cc1ccc(F)cc1)c1ccccc1	11	85*	-5	0	4	30	71*	49*
O=C(Nc1ccc2oc(=O)ccc2c1)c1ccc(-c2ccccc2[N+](=O)[O-])o1	-3	62*	30*	6	28	15	-8	.
Cn1cc(CN2C[C@]3(C)C[C@H]2CC(C)(C)C3)c(-c2ccc3c(c2)OCCO3)n1	7	3	1	2	-4	-4	.	.
CSc1cnn(CCC#N)c(=O)n1	.	.	.	0	.	.	.	.
O=C(N1CCN(c2ccccn2)CC1)N1c2ccccc2Sc2ccccc21	16	79*	-2	7	12	73	68*	78*
CCOc1ccc2nc(N(CCN(C)C)C(=O)/C=C/c3cccs3)sc2c1	16	65*	2	18	-2	6	31	.
CS(=O)(=O)N1N=C(c2cccs2)CC1c1ccccc1O (stereo not given)	0	18	-1	-2	-2	-11	.	.
COc1ccc(N=Cc2c(O)n(-c3ccc(OC)cc3)c(=O)c3ccccc23)cc1	14	50	3	0	11	5	.	.
Cc1cc(/C=N/NC(=O)c2cccc([N+](=O)[O-])c2)c(C)n1-c1ccc(Cl)cc1Cl	-19	50*	0	-1	1	10	35	.
CCN1CCCC1CN(Cc1cc2ccc(C)cc2[nH]c1=O)C(=S)Nc1ccc(F)cc1 (stereo not given)	31	60*	1	-1	5	-6	35	63*
O=C(NCc1ccco1)C(c1ccc(F)cc1)N(Cc1cccnc1)C(=O)Cn1nnc2ccccc21 (stereo not given)	2	11	-7	-1	-3	.	.	.
COC(=O)Nc1ccc(S(=O)(=O)N2CCC(C(=O)N3CCC(C)CC3)CC2)cc1	0	20	0	-1	-5	-9	.	.
O=C(COC(=O)c1c2c(nc3ccccc13)/C(=C\c1cccs1)CCC2)Nc1ccccc1	5	52*	17*	8	3	101*	11	.
Cn1c(=O)c(C(=O)Nc2ccccn2)c(O)c2ccccc21	-41	67*	-3	-3	22	15	60*	29
COC(=O)CCC(=O)c1ccc(OC)c(Cl)c1	.	-37	.	.	-5	1	.	.
N/C(=N\OC(=O)c1ccc(Cl)cc1)c1ccccn1	-53	-29	2	0	21	.	.	.
O=C(Nc1ccc2oc(-c3ccncc3)nc2c1)c1ccccc1F	-17	-12	-2	3	7	0	.	.
CCC(=O)NC(c1cccs1)c1cc(Cl)c2cccnc2c1O (stereo not given)	47	86*	-8	3	99*	119*	76*	21
Cc1cc(SCc2ccccc2Cl)nc(=O)[nH]1	-12	10	-3	0	.	-26	.	.
CCN1CCN(Cc2ccc(NC(=O)c3cc(NC(=O)c4cncc(-c5ccc(C#N)cc5)c4)cc(OC)c3)cc2C(F)(F)F)CC1	10	100*	-8	7	87*	31	20	.
CSc1ccc(/C=C(/NC(=O)c2ccc(C)cc2)C(=O)Nc2cccc(F)c2)cc1	3	20	-17	5	1	13	.	.
CC(=O)c1ccc(-c2cccc([C@H]3[C@@H]4C=CC[C@@H](C)[C@@H]4C(=O)N3Cc3ccccc3)c2)cc1	-9	28	0	3	.	.	.	.
CCC(C)n1c(=O)c(C(=O)Nc2ccccc2S(N)(=O)=O)c(O)c2ccccc21 (stereo not given)	2	57*	-2	-7	-3	-2	56*	31
O=[N+]([O-])c1cc(C(F)(F)F)ccc1-n1nnc2ccccc21	-7	64*	1	-1	-10	9	10	.
SMILES	Gli-Sufu block	Mdm2 MdmX PPI	GRIN3A LBD mod	MPTP inh	Beta apoptosis	CSC inhib	Mdm2 MdmX conf	Full FLuc ctr
COc1ccc(C(NC(=O)C(C)C)c2ccc3cccnc3c2O)cc1 (stereo not given)	51	77*	-4	2	104*	104*	83*	29
COc1ccc([C@H]2CC(=O)C=C(c3cc(Cl)ccc3C)C2)cc1	-3	0	1	-1	-3	14	.	.
CCc1ccc(/C=C2/SC(=S)N(CCC(=O)Nc3cccnc3)C2=O)cc1	0	28	0	1	-1	0	.	.
Cc1cccc(NC(=O)CNC(=O)Cn2ncc(Cl)c(Cl)c2=O)c1C	10	100*	0	0	-4	-8	56*	52*
Cc1cc(N/N=C/c2ccc(N(C)C)cc2)c2ccccc2n1	-45	5	-5	-1	-2	-5	.	.
Cc1ccc(N=Cc2nc(/C=C/c3cccc([N+](=O)[O-])c3)oc2O)cc1	1	94*	5	3	-4	.	19	.
Cc1cc(NC(=O)COC(=O)c2oc3c(ccc4ccccc43)c2C)no1	0	59*	0	-1	20	-17	31	59*
CCc1ccc2nc(N(CCCN(C)C)C(=O)c3ccc(S(=O)(=O)N4CCCc5ccccc54)cc3)sc2c1	-20	91*	-2	2	20	?	30	.
C=CC[C@H](CC(=O)N(CCO)Cc1ccccc1)C(=O)N[C@@H](COC(=O)[C@@H](CC=C)Cc1ccc(F)cc1)Cc1c[nH]c2ccccc12	-19	91*	1	0	-3	26	20	.
Cc1cc(Br)cc(Br)c1OCC(=O)NNC(=O)Nc1ccccc1	-21	5	3	3	-4	-5	.	.
Cc1cccc2c1-c1sc(C(=O)NCCCN3CCCC(C)C3)cc1CO2 (stereo not given)	26	67*	-4	44	14	12	49*	59*
